Assay results from PubChem BioAssay (EPA / NIEHS).
Active and inactive are the calls of the source. The calls were made as follows: active = hit-call score of the fitted dose curve at least 0.9, where 1 is the maximum; inactive = score below 0.9.

What was measured:
[1] = read-out: Monocyte Chemoattractant Protein-1 (MCP1), CCL2 (gene 6347); assay: BSK_CASM3C_MCP1: BioMAP Diversity Plus: CASM3C Assay for Monocyte Chemoattractant Protein-1 (MCP1) Biomarker Activity (AID 2283046); details: primary human coronary artery smooth muscle cells; actives raise or lower the signal;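 also: MCP-1 level quantified by ELISA 24 h after dosing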
[2] = BSK_CASM3C_Proliferation: Cell Proliferation Assessment in the BioMAP Diversity Plus: CASM3C Assay (AID 2283047); details: primary human coronary artery smooth muscle cells;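 also: sulforhodamine B total protein stain as relative cell number at 560 nm; sub-confluent cells exposed 48 h before staining; fitted both ways against DMSO so gain or loss of cell number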
[3] = read-out: Monokine induced gamma interferon (MIG), CXCL9 (gene 4283); assay: BSK_CASM3C_MIG: BioMAP Diversity Plus: CASM3C Assay for Monokine induced gamma interferon (MIG) Biomarker Activity (AID 2283048); details: primary human coronary artery smooth muscle cells; actives raise or lower the signal;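 also: MIG protein level measured by ELISA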
[4] = read-out: serum amyloid A (SAA), SAA1 (gene 6288); assay: BSK_CASM3C_SAA: BioMAP Diversity Plus: CASM3C Assay for serum amyloid A (SAA) Biomarker Activity (AID 2283049); details: primary human coronary artery smooth muscle cells; actives raise or lower the signal;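 also: SAA protein level quantified by ELISA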
[5] = BSK_CASM3C_SRB: Viability Assessment in the BioMAP Diversity Plus: CASM3C Assay (AID 2283050); details: primary human coronary artery smooth muscle cells;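 also: total protein by SRB staining as cytotoxicity measure in parallel cultures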
[6] = read-out: Thrombomodulin, THBD (gene 7056); assay: BSK_CASM3C_Thrombomodulin: BioMAP Diversity Plus: CASM3C Assay for Thrombomodulin Biomarker Activity (AID 2283051); details: primary human coronary artery smooth muscle cells; actives raise or lower the signal;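 also: thrombomodulin protein level measured by ELISA 24 h after dosing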
[7] = read-out: Tissue Factor, F3 (gene 2152); assay: BSK_CASM3C_TissueFactor: BioMAP Diversity Plus: CASM3C Assay for Tissue Factor Biomarker Activity (AID 2283052); details: primary human coronary artery smooth muscle cells; actives raise or lower the signal;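 also: cell surface tissue factor protein level read by ELISA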
[8] = read-out: Interferon-gamma inducible Protein 10 (IP10), CXCL10 (gene 3627); assay: BSK_hDFCGF_IP10: BioMAP Diversity Plus: hDFCGF Assay for Interferon-gamma inducible Protein 10 (IP10) Biomarker Activity (AID 2283053); details: primary human foreskin fibroblasts; actives raise or lower the signal
Procedure, shortened: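 Human foreskin fibroblast primary cells (hDFCGF system) were dosed with chemical and assayed at 24 h; IP-10 measured by ELISA. Activity fitted bidirectionally relative to DMSO negative control as baseline.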

[9] = read-out: Urokinase-type plasminogen activator receptor (uPAR), PLAUR (gene 5329); assay: BSK_CASM3C_uPAR: BioMAP Diversity Plus: CASM3C Assay for Urokinase-type plasminogen activator receptor (uPAR) Biomarker Activity (AID 2283054); details: primary human coronary artery smooth muscle cells; actives raise or lower the signal;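 also: cell-surface uPAR protein level quantified by ELISA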
[10] = read-out: Vascular cell adhesion molecule 1 (VCAM1), VCAM1 (gene 7412); assay: BSK_CASM3C_VCAM1: BioMAP Diversity Plus: CASM3C Assay for Vascular cell adhesion molecule 1 (VCAM1) Biomarker Activity (AID 2283055); details: primary human coronary artery smooth muscle cells; actives raise or lower the signal;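 also: VCAM-1 protein level quantified by ELISA on the cells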
[11] = read-out: Collagen III, COL3A1 (gene 1281); assay: BSK_hDFCGF_CollagenIII: BioMAP Diversity Plus: hDFCGF Assay for Collagen III Biomarker Activity (AID 2283056); details: primary human foreskin fibroblasts; actives raise or lower the signal
Procedure, shortened: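 ELISA read-out of collagen III from human skin fibroblast cultures sampled 24 h post-dosing. Values were derived by bidirectional fitting relative to the DMSO vehicle control.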

[12] = read-out: Epidermal growth factor receptor (EGFR), EGFR (gene 1956); assay: BSK_hDFCGF_EGFR: BioMAP Diversity Plus: hDFCGF Assay for Epidermal growth factor receptor (EGFR) Biomarker Activity (AID 2283057); details: primary human foreskin fibroblasts; actives raise or lower the signal
Procedure, shortened: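 Primary human foreskin fibroblasts were exposed to compound for 24 h, after which cell-surface EGFR was quantified by ELISA. Activity was fitted bidirectionally against the DMSO negative control as baseline.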

[13] = read-out: Interleukin-8 (IL8), CXCL8 (gene 3576); assay: BSK_hDFCGF_IL8: BioMAP Diversity Plus: hDFCGF Assay for Interleukin-8 (IL8) Biomarker Activity (AID 2283058); details: primary human foreskin fibroblasts; actives raise or lower the signal
Procedure, shortened: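 Cells used are human skin primary fibroblasts. Chemical is added, cultures run 24 h, then IL-8 is quantified by ELISA, and gain or loss versus DMSO control is fitted in both directions.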

[14] = BSK_hDFCGF_Proliferation: Cell Proliferation Assessment in the BioMAP Diversity Plus: hDFCGF Assay (AID 2283059); details: primary human foreskin fibroblasts;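 also: curves fitted for both rise and fall of signal versus DMSO baseline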
Procedure, shortened: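 This proliferation readout used SRB total-protein staining of human foreskin fibroblasts […], normalized to DMSO with bidirectional curve fitting.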

[15] = BSK_hDFCGF_SRB: Viability Assessment in the BioMAP Diversity Plus: hDFCGF Assay (AID 2283061); details: primary human foreskin fibroblasts;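 also: cells exposed to compound for 24 h before the read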
Procedure, shortened: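 Readout is SRB absorbance at 560 nm, reflecting total protein in parallel cultures of human foreskin fibroblasts harvested 24 h after chemical dosing. Activity was fitted bidirectionally relative to DMSO.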

[16] = read-out: TIMP metallopeptidase inhibitor 1 (TIMP1), TIMP1 (gene 7076); assay: BSK_hDFCGF_TIMP1: BioMAP Diversity Plus: hDFCGF Assay for TIMP metallopeptidase inhibitor 1 (TIMP1) Biomarker Activity (AID 2283062); details: primary human foreskin fibroblasts; actives raise or lower the signal
Procedure, shortened: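 Human skin fibroblasts (primary), hDFCGF system; compound exposure 24 h; TIMP-1 by ELISA; bidirectional fit vs DMSO negative control; overt cytotoxicity by SRB in parallel wells.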

[17] = read-out: Monokine induced gamma interferon (MIG), CXCL9 (gene 4283); assay: BSK_hDFCGF_MIG: BioMAP Diversity Plus: hDFCGF Assay for Monokine induced gamma interferon (MIG) Biomarker Activity (AID 2283063); details: primary human foreskin fibroblasts; actives raise or lower the signal
Procedure, shortened: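 Chemicals were added to primary human foreskin fibroblast cultures, which were sampled 24 h later. MIG levels were then quantified by ELISA and responses fitted in both directions relative to DMSO.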

[18] = read-out: Matrix Metallopeptidase 1 (MMP1), MMP1 (gene 4312); assay: BSK_hDFCGF_MMP1: BioMAP Diversity Plus: hDFCGF Assay for Matrix Metallopeptidase 1 (MMP1) Biomarker Activity (AID 2283064); details: primary human foreskin fibroblasts; actives raise or lower the signal
Procedure, shortened: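 Primary human foreskin fibroblasts in the hDFCGF system were dosed with test chemical, and MMP1 was measured by ELISA 24 h later. Values come from bidirectional curve fitting against the DMSO baseline.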

[19] = read-out: Vascular cell adhesion molecule 1 (VCAM1), VCAM1 (gene 7412); assay: BSK_hDFCGF_VCAM1: BioMAP Diversity Plus: hDFCGF Assay for Vascular cell adhesion molecule 1 (VCAM1) Biomarker Activity (AID 2283065); details: primary human foreskin fibroblasts; actives raise or lower the signal
Procedure, shortened: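 Human foreskin fibroblast primary cells, chemical exposure 24 h; VCAM-1 by ELISA; bidirectional fit, DMSO = negative control/baseline.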

[20] = read-out: Macrophage colony-stimulating factor (MCSF), CSF1 (gene 1435); assay: BSK_hDFCGF_MCSF: BioMAP Diversity Plus: hDFCGF Assay for Macrophage colony-stimulating factor (MCSF) Biomarker Activity (AID 2283060); details: primary human foreskin fibroblasts; actives raise or lower the signal
Procedure, shortened: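 Primary human foreskin fibroblasts dosed with chemical; 24 h later, M-CSF quantified by ELISA; curves fitted in both directions vs DMSO negative control.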

Measured: AC50

C1N2CN3CN1CN(C2)C3
inactive: [1] | [2] | [3] | [4] | [5] | [6] | [7] | [8] | [9] | [10] | [11] | [12] | [13] | [14] | [15] | [16] | [17] | [18] | [19]

COCCOc1cc2cc(C(=O)NC3CCN(C(C)C)CC3)n(CC(=O)Nc3ccc(Cl)cn3)c2cn1
inactive: [1] | [2] | [3] | [4] | [5] | [6] | [7] | [8] | [9] | [10] | [11] | [12] | [13] | [14] | [20] | [15] | [16] | [17] | [18] | [19]

CC[C@H]1OC(=O)[C@H](C)[C@@H](O[C@H]2C[C@@](C)(OC)[C@@H](O)[C@H](C)O2)[C@H](C)[C@@H](O[C@@H]2O[C@H](C)C[C@H](N(C)C)[C@H]2O)[C@](C)(O)C[C@@H](C)C(=O)[C@H](C)[C@@H](O)[C@]1(C)O
inactive: [1] | [2] | [3] | [4] | [5] | [6] | [7] | [8] | [9] | [10] | [11] | [12] | [13] | [14] | [20] | [15] | [16] | [17] | [18] | [19]

CC[C@H]1CC[C@H](NCc2cc3c(cc2OC)[C@H]2C[C@H]2C(=O)N3C)[C@H](c2ccccc2)N1
active: [2] 7.17 µM | [11] 1.57 µM | [14] 20 µM
inactive: [1] | [3] | [4] | [5] | [6] | [7] | [8] | [9] | [10] | [12] | [13] | [20] | [15] | [16] | [17] | [18] | [19]

Cc1ccc(S(=O)(=O)O)cc1C
inactive: [1] | [2] | [3] | [4] | [5] | [6] | [7] | [8] | [9] | [10] | [11] | [12] | [13] | [14] | [20] | [15] | [16] | [17] | [18] | [19]

COC(=O)c1ccccc1O
inactive: [1] | [2] | [3] | [4] | [5] | [6] | [7] | [8] | [9] | [10] | [11] | [12] | [13] | [14] | [20] | [15] | [16] | [17] | [18] | [19]
